Measured values taken from PubChem BioAssay (NCATS).
Inconclusive results are not listed. Calls of active or inactive are those of the source. Calls follow the shape of the dose curve; as a rule, active = well fitted inhibition curve with a large enough effect; inconclusive = small, poorly fitted or top-dose-only effect; inactive = flat fitted curve, though single readings scatter.

Experiments:
Assay in all cases: qHTS profiling for inhibitors of Plasmodium falciparum proliferation (AID 504749); also: nearly all actives have a fitted effect of over 60% in size
Conditions in all cases: P. falciparum in erythrocytes, SYBR Green DNA, 72 h; series mostly up to 28.7 µM
CP260 = system: CP260
How it was run: (§1)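 SYBR Green fluorescence (ex 485 nm, em 535 nm) reports parasite DNA after 72 h compound exposure of infected red cells at 0.3% parasitemia, 2.5% hematocrit; signal normalized to 0.29 uM artemisinin and vehicle wells.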

CP262 = system: CP262
How it was run: as §1

CP265 = system: CP265
How it was run: as §1

CP266 = system: CP266
How it was run: as §1

CP268 = system: CP268
How it was run: as §1

CP269 = system: CP269
How it was run: as §1

CP286 = system: CP286
How it was run: as §1

CP291 = system: CP291
How it was run: as §1

CP297 = system: CP297
How it was run: as §1

CP305 = system: CP305
How it was run: as §1

CP315 = system: CP315
How it was run: as §1

CP325 = system: CP325
How it was run: as §1

CP329 = system: CP329
How it was run: as §1

CP335 = system: CP335
How it was run: as §1

DFO2036 = system: DFO2036
How it was run: as §1

DIV14 = system: DIV14
How it was run: as §1

DIV17 = system: DIV17
How it was run: as §1

DIV30 = system: DIV30
How it was run: as §1

Dd2 = system: Dd2
How it was run: as §1

ECU = system: ECU
How it was run: as §1

Measured: Potency
Potency is read from the fitted curve at half-maximal effect.

CO[C@H](C(=O)[C@@H](O)[C@@H](C)O)C1Cc2cc3cc(O[C@H]4C[C@@H](O[C@H]5C[C@@H](O)[C@H](O)[C@@H](C)O5)[C@@H](O)[C@@H](C)O4)c(C)c(O)c3c(O)c2C(=O)[C@H]1O[C@H]1C[C@@H](O[C@H]2C[C@@H](O[C@H]3C[C@](C)(O)[C@H](O)[C@@H](C)O3)[C@H](O)[C@@H](C)O2)[C@H](O)[C@@H](C)O1 (some centres not stated)
active: CP260 112 nM | CP262 1.69 µM | CP265 282 nM | CP266 1.69 µM | CP268 1.35 µM | CP269 1.35 µM | CP286 89.1 nM | CP291 1.2 µM | CP297 2.69 µM | CP305 757 nM | CP315 3.38 µM | CP325 1.69 µM | CP329 1.69 µM | CP335 151 nM | DFO2036 112 nM | DIV14 601 nM | DIV17 675 nM | DIV30 2.39 µM | Dd2 89.1 nM | ECU 126 nM

CO[C@H]1C[C@@H]2CC[C@@H](C)[C@@](O)(O2)C(=O)C(=O)N2CCCC[C@H]2C(=O)O[C@H]([C@H](C)C[C@@H]2CC[C@@H](OCCO)[C@H](OC)C2)CC(=O)[C@H](C)/C=C(\C)[C@@H](O)[C@@H](OC)C(=O)[C@H](C)C[C@H](C)/C=C/C=C/C=C/1C
active: CP260 2000 nM | CP262 3.01 µM | CP265 1120 nM | CP266 6.01 µM | CP268 4.26 µM | CP269 4.26 µM | CP286 3160 nM | CP291 4.26 µM | CP297 3.79 µM | CP305 4780 nM | CP315 4.26 µM | CP325 4.78 µM | CP329 4.78 µM | CP335 1510 nM | DFO2036 1410 nM | DIV14 1690 nM | DIV17 1690 nM | DIV30 1.51 µM | Dd2 891 nM | ECU 1780 nM

CCCCC/C=C\C/C=C\CCCCCCCC(=O)O
inactive: CP260 | CP262 | CP265 | CP266 | CP268 | CP269 | CP286 | CP291 | CP297 | CP305 | CP315 | CP325 | CP329 | CP335 | DFO2036 | DIV14 | DIV17 | DIV30 | Dd2 | ECU

C[C@@H]1CCC2[C@@H](C)[C@@H](O)O[C@@H]3O[C@@]4(C)CC[C@@H]1[C@@]23OO4 (some centres not stated)
active: CP260 1.3 nM | CP262 0.006 µM | CP265 0.9 nM | CP266 0.0076 µM | CP268 0.0038 µM | CP269 0.0048 µM | CP286 2.5 nM | CP291 0.0043 µM | CP297 0.0048 µM | CP305 3.8 nM | CP315 0.0067 µM | CP325 0.0048 µM | CP329 0.006 µM | CP335 2.7 nM | DFO2036 1.6 nM | DIV14 3 nM | DIV17 2.7 nM | DIV30 0.0024 µM | Dd2 1 nM | ECU 0.9 nM

CCCCCCCCCCCCCCCC(=O)OCC(COC(=O)CCCCCCCCCCCCCCC)OC(=O)CCCCCCCCCCCCCCC
inactive: CP260 | CP262 | CP265 | CP266 | CP268 | CP269 | CP286 | CP291 | CP297 | CP305 | CP315 | CP325 | CP329 | CP335 | DFO2036 | DIV14 | DIV17 | DIV30 | Dd2 | ECU

CCCCCCCCCCCCCC[n+]1ccc(C)cc1
inactive: CP262
active: CP260 2510 nM | CP265 4470 nM | CP266 4.26 µM | CP268 1.69 µM | CP269 1.69 µM | CP286 1260 nM | CP291 4.26 µM | CP297 4.78 µM | CP305 2390 nM | CP315 4.78 µM | CP325 3.38 µM | CP329 4.26 µM | CP335 4260 nM | DFO2036 4470 nM | DIV14 1690 nM | DIV17 1900 nM | DIV30 4.78 µM | Dd2 2820 nM | ECU 3160 nM

COc1ccc2c3c1O[C@H]1C[C@@H](O)C=C[C@@]31CCN(C)C2
inactive: CP260 | CP262 | CP265 | CP266 | CP268 | CP269 | CP286 | CP291 | CP297 | CP305 | CP315 | CP325 | CP329 | CP335 | DFO2036 | DIV14 | DIV17 | DIV30 | Dd2 | ECU

C[C@H]1C[C@H]2[C@@H]3CCC4=CC(=O)C=C[C@]4(C)[C@@]3(F)[C@@H](O)C[C@]2(C)[C@@]1(O)C(=O)CO
inactive: CP260 | CP262 | CP265 | CP266 | CP268 | CP269 | CP286 | CP291 | CP297 | CP305 | CP315 | CP325 | CP329 | CP335 | DFO2036 | DIV14 | DIV17 | DIV30 | Dd2 | ECU

CC(C)(C)C(=O)OCOC(=O)[C@@H]1N2C(=O)[C@@H](N=CN3CCCCCC3)[C@H]2SC1(C)C
inactive: CP260 | CP262 | CP265 | CP266 | CP268 | CP269 | CP286 | CP291 | CP297 | CP305 | CP315 | CP325 | CP329 | CP335 | DFO2036 | DIV14 | DIV17 | DIV30 | Dd2 | ECU

CC1(C)C(C=C(Cl)Cl)C1C(=O)OCc1cccc(Oc2ccccc2)c1 (configuration not stated)
inactive: CP260 | CP262 | CP265 | CP266 | CP268 | CP269 | CP291 | CP297 | CP305 | CP315 | CP325 | CP329 | CP335 | DFO2036 | DIV14 | DIV17 | DIV30 | ECU

CC(NNC(=O)c1ccccc1)c1ccccc1 (configuration not stated)
inactive: CP260 | CP262 | CP265 | CP266 | CP268 | CP269 | CP286 | CP291 | CP297 | CP305 | CP315 | CP325 | CP329 | CP335 | DFO2036 | DIV14 | DIV17 | DIV30 | Dd2 | ECU

Nc1c(N=Nc2ccc(-c3ccc(N=Nc4cc(S(=O)(=O)O)c5ccccc5c4N)cc3)cc2)cc(S(=O)(=O)O)c2ccccc12
inactive: CP260 | CP262 | CP265 | CP266 | CP268 | CP269 | CP286 | CP291 | CP297 | CP305 | CP315 | CP325 | CP329 | CP335 | DFO2036 | DIV14 | DIV17 | DIV30 | Dd2 | ECU

O=C(O)CCC(=O)C(=O)O
inactive: CP260 | CP262 | CP265 | CP266 | CP268 | CP269 | CP286 | CP297 | CP305 | CP315 | CP325 | CP329 | CP335 | DFO2036 | DIV14 | DIV17 | DIV30 | Dd2 | ECU

CCOc1ccc2c(c1)C(C)=CC(C)(C)N2
inactive: CP260 | CP262 | CP266 | CP268 | CP269 | CP286 | CP291 | CP297 | CP305 | CP315 | CP325 | CP329 | DFO2036 | DIV14 | DIV17 | DIV30 | Dd2 | ECU

CC(Cc1ccc(O)c(O)c1)C(C)Cc1ccc(O)c(O)c1 (configuration not stated)
inactive: CP260 | CP262 | CP265 | CP266 | CP291 | CP305 | CP315 | CP325 | CP329 | CP335 | DFO2036 | DIV30 | ECU

CC(O)CO (configuration not stated)
inactive: CP260 | CP262 | CP265 | CP266 | CP268 | CP269 | CP286 | CP291 | CP297 | CP305 | CP315 | CP325 | CP329 | CP335 | DFO2036 | DIV14 | DIV17 | DIV30 | Dd2 | ECU

Oc1cc(O)c2c(c1)OC(c1ccc(O)c(O)c1)C(O)C2 (configuration not stated)
inactive: CP260 | CP262 | CP265 | CP266 | CP268 | CP269 | CP286 | CP291 | CP297 | CP305 | CP315 | CP325 | CP329 | DFO2036 | DIV14 | DIV17 | DIV30 | Dd2

IC(I)I
inactive: CP260 | CP262 | CP265 | CP266 | CP268 | CP269 | CP286 | CP297 | CP315 | CP325 | CP329 | CP335 | DFO2036 | DIV17 | DIV30 | Dd2 | ECU

Nc1c(Br)cc(Br)cc1CNC1CCC(O)CC1 (configuration not stated)
inactive: CP260 | CP262 | CP265 | CP266 | CP268 | CP269 | CP291 | CP297 | CP305 | CP315 | CP325 | CP329 | DFO2036 | DIV14 | DIV17 | DIV30 | Dd2 | ECU

O=C(O)c1cc(O)c2c(c1)[O][Bi][O]2
inactive: CP260 | CP262 | CP265 | CP268 | CP269 | CP286 | CP291 | CP297 | CP305 | CP315 | CP325 | CP329 | DFO2036 | DIV14 | DIV30 | Dd2 | ECU

COCC(=O)Nc1cc(Sc2ccccc2)ccc1N=C(NC(=O)OC)NC(=O)OC
inactive: CP260 | CP262 | CP265 | CP266 | CP268 | CP269 | CP286 | CP291 | CP297 | CP305 | CP315 | CP325 | CP329 | CP335 | DFO2036 | DIV14 | DIV17 | DIV30 | Dd2 | ECU

Cc1ccccc1OCC(O)CNCCOc1ccc(C(N)=O)cc1 (configuration not stated)
inactive: CP260 | CP262 | CP265 | CP266 | CP268 | CP269 | CP286 | CP291 | CP297 | CP305 | CP315 | CP325 | CP329 | CP335 | DFO2036 | DIV14 | DIV30 | Dd2 | ECU

COC(F)(F)C(Cl)Cl
inactive: CP260 | CP262 | CP265 | CP266 | CP268 | CP269 | CP286 | CP291 | CP297 | CP305 | CP315 | CP325 | CP329 | CP335 | DFO2036 | DIV14 | DIV17 | DIV30 | Dd2 | ECU
